Experiment [1] in a line: rapamycin-like changes in RPL19A-GFP expression – cell-based, S. cerevisiae, multiplex flow cytometry, primary screen (AID 1862; in the data active means percent of DMSO control GFP below about 86%;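 further: lower values mimic rapamycin by blocking the RPL19A rise seen in DMSO cells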). The note with it: S. cerevisiae RPL19A-GFP strain, flow cytometry fluorescence, 3 h; at 10 µM; stronger effect = lower value.
Experiment [2] in a line: TOR pathway GLN3 branch reporter MEP2-GFP changes – S. cerevisiae, multiplex flow cytometry, primary screen (AID 1867;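 active means GFP response, as percent of the DMSO control, above the screen-wide mean plus 3 SD, about 139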;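 further: median GFP channel fluorescence of barcode-gated MEP2-GFP cells measured by flow cytometry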). The conditions noted are these: S. cerevisiae MEP2-GFP strain, 3 h, at 10 µM, stronger effect = higher value, 100% means same as DMSO wells. Background: In flow cytometry, cells or beads pass a laser one at a time.
Experiment [3] is described as follows: TOR pathway RTG branch CIT2 reporter changes – S. cerevisiae, GFP fusion, multiplex flow cytometry, primary screen (AID 1870;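 active means percent response above a set limit, the screen-wide mean plus 3 SD, cut at about 130% in these data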;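 further: barcoded CIT2-GFP strain pooled with four other GFP strains with rapamycin as positive control; median GFP fluorescence per well over plate mean of DMSO wells so 100% = DMSO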). The note with it: S. cerevisiae CIT2-GFP expression, 3 h, at 10 µM, stronger effect = higher value.
Experiment [4] in a line: TOR pathway LAP4-GFP level changes – S. cerevisiae, multiplex flow cytometry, primary screen (AID 1873;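 active means GFP signal, as percent of the solvent control, above the screen mean plus 3 SD, about 149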). The note with it: S. cerevisiae LAP4-GFP expression, 3 h, at 10 µM, stronger effect = higher value.
Experiment [5] is described as follows: yeast AGP1-GFP level changes, GLN3 branch – cell-based, multiplex flow cytometry, S. cerevisiae, primary screen (AID 1887;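 active means GFP signal above the screen-wide mean plus 3 SD, that is over about 124.5% of the solvent control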;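 further: AGP1-GFP fusion strain of S. cerevisiae within a five-strain barcoded multiplex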). The note with it: 3 h, at 10 µM, stronger effect = higher value.
Experiment [6] is described as follows: reduced mouse 2C T cell binding to pMHC/ICAM-1 vesicles – MLPCN validation set, flow cytometry, LFA-1/ICAM-1 modulator project, pilot screen (AID 2523;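 active means response below a set limit, under 55% cells CD8-positive and vesicle-bound, and CD8 cells' 90th-percentile brightness under 279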;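 on vesicle binding response: mean PE anti-B7-1 fluorescence of CD8+ cells relative to row control; 100% = QL9-loaded vesicles with DMSO vehicle in the same plate row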). The note with it: 2C mouse CD8+ T cells, at 7 µM, stronger effect = lower value; double positive events: measured here: CD8+/vesicle+ event percentage.
The target in experiment [7] is Integrin beta-1 (Homo sapiens) + Integrin alpha-4 (Homo sapiens) (UniProt P13612+P05556). The experiment can be described thus: alpha4beta1 integrin LIBS antibody binding reduction – U937 cells, HUTS-21 mAb, flow cytometry, validation set, VLA-4 allosteric modulator project, pilot screen (AID 2674;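 active means inhibition above 50%, about 3 SD of the validation set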;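 further: antibody binding induced by the VLA-4 ligand LDV present at three times its Kd; 0% = LDV ligand with antibody and no compound and 100% = antibody without LDV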). The conditions noted are these: HUTS-21 LIBS mAb binding, at 6.7 µM, stronger effect = higher value, binding induced by LDV ligand.

The nature of experiment [8]: calorie-restriction mimetic ROS inhibitors, yeast – validation compound set, pilot screen (AID 2706;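 active means superoxide response below 65% of plate, a cut near 3 SD across the whole screen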;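 further: yeast exposed to compound for one week at 30 degrees C before staining; 100% = mean of all compound wells on the same plate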). The conditions noted are these: S. cerevisiae aging, superoxide DHE fluorescence; at 10 µM, stronger effect = lower value.
For experiment [9], the target named is Beta-adrenergic receptor kinase 1 (Homo sapiens) (UniProt P25098). Nature of the experiment: GRK2 binders displacing RNA aptamer, biochemical, validation, human GRK2, bead flow cytometry (AID 488806). The note with it: bead-bound GRK2, FAM-aptamer displacement, at 10 µM, stronger effect = higher value.
For experiment [10], the target named is AP-2 complex subunit beta (Homo sapiens) (UniProt P63010). The experiment can be described thus: beta-arrestin/AP2 interaction blockers – biochemical, validation set, GST-AP2 beads, flow cytometry, pilot screen (AID 504541;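 active means inhibition above 54%, about 3 SD of non-fluorescent compounds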;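 further: AP2 carries R879A mutation and is captured from E. coli lysate; bead-bound FITC arrestin peptide fluorescence measuring arrestin peptide binding to AP2; 0% = DMSO wells and 100% = excess unlabeled arrestin peptide control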). The conditions noted are these: FITC arrestin peptide, at 10 µM, stronger effect = higher value, AP2 beta2 appendage fragment, R879A mutant.
Experiment [11] is described as follows: cytosolic pH regulators acting via V-ATPase – S. cerevisiae, pHLuorin, HTS validation (AID 504600; in the data active means response above about 15%;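 further: plate controls were DMSO for no effect and reference compound for full effect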). The conditions noted are these: V-ATPase proton transport, at 10 µM, stronger effect = higher value.
Experiment [12] concerns anti-desmoglein-3 scFv antibody binding to human DSG3. Nature of the experiment: blockers of pathogenic pemphigus antibody–desmoglein-3 binding – biochemical, validation compound set, bead-based, flow cytometry, pilot screen (AID 588368;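 active means binding below the plate cutoff, the plate median minus 3 SD, with a reading above zero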;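 further: signal is the median channel fluorescence of bead-bound GFP antibody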). The note with it: Protein G beads, DSG3-Fc, scFv-GFP binding, at 10 µM, stronger effect = lower value.
A short description of experiment [13]: Nile Red efflux blockade in pump-expressing yeast – validation compound set, multiplex, phenotypic, pilot screen (AID 588506;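 active means efflux inhibition above 0.42, the validation set average plus 4 SD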;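 further: Nile Red retained in cells so higher fluorescence means more efflux inhibition; 0 = negative control wells and 1 = enniatin B 25 µM full block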). The conditions noted are these: S. cerevisiae pump-expressing triplex, Nile Red efflux flow cytometry; at 10 µM; stronger effect = higher value; the pumps come from Candida albicans.
The target of experiment [14] is ATP-binding cassette sub-family B member 6 (Homo sapiens) (UniProt Q9NP58). The experiment can be described thus: blockers of ABCB6-driven porphyrin uptake – K562-ABCB6 cells, flow cytometry, validation set, pilot screen (AID 588550;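 active means inhibition above the screen-wide mean plus 3 SD, about 51%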;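 further: 0% = DMSO wells and 100% = benzethonium chloride 70 µM positive control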). The note with it: K562-ABCB6 porphyrin accumulation, 1 h, at 10 µM, stronger effect = higher value.
Experiment [15] can be described thus: AML differentiation inducers, ER-HoxA9 marrow cells – cell-based, GFP/MAC1 double positive, flow cytometry, validation set, primary screen (AID 588685;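 active means differentiation response of at least 50%, scaled between solvent and reference control, from cells with both markers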;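 further: compound exposure lasts four days before antibody staining and flow analysis; 0% = DMSO wells and 100% = 5 µM fulvestrant positive control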). The conditions noted are these: stronger effect = higher value, normalized: vehicle 0, fulvestrant 100.

Records with an inconclusive call do not appear. Active and inactive are the calls of the source.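 How the source made its calls, unless noted: active means aptamer binding inhibition above 30%, about 3 SD of noise from non-fluorescent compounds; inactive means inhibition at or below 30%.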

Chain of ATP-binding cassette sub-family B member 6 (Homo sapiens) (Q9NP58 whole entry, looked up): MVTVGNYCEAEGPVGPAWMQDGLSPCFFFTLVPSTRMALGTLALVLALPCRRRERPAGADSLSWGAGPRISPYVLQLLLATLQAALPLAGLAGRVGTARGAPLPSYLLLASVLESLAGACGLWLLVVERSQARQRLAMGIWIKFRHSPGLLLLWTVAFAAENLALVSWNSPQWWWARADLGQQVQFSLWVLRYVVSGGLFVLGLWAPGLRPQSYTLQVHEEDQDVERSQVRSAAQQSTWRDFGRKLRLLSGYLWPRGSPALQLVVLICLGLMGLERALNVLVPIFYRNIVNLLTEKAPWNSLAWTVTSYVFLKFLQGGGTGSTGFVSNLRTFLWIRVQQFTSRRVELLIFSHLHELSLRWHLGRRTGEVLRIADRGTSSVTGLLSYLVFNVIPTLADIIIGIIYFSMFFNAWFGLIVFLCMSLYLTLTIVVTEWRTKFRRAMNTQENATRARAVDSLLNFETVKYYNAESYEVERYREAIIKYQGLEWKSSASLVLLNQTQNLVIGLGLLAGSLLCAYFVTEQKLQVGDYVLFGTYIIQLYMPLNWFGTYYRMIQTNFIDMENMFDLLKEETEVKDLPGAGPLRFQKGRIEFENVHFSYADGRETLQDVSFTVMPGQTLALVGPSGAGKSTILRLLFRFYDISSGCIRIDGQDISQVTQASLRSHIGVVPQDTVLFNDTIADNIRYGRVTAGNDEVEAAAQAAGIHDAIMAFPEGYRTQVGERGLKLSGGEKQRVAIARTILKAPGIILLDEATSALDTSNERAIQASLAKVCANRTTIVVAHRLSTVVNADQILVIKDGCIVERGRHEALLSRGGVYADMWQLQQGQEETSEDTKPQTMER
Chain of AP-2 complex subunit beta (Homo sapiens) (P63010 whole entry, looked up, the tested form may be a part, one chain of several): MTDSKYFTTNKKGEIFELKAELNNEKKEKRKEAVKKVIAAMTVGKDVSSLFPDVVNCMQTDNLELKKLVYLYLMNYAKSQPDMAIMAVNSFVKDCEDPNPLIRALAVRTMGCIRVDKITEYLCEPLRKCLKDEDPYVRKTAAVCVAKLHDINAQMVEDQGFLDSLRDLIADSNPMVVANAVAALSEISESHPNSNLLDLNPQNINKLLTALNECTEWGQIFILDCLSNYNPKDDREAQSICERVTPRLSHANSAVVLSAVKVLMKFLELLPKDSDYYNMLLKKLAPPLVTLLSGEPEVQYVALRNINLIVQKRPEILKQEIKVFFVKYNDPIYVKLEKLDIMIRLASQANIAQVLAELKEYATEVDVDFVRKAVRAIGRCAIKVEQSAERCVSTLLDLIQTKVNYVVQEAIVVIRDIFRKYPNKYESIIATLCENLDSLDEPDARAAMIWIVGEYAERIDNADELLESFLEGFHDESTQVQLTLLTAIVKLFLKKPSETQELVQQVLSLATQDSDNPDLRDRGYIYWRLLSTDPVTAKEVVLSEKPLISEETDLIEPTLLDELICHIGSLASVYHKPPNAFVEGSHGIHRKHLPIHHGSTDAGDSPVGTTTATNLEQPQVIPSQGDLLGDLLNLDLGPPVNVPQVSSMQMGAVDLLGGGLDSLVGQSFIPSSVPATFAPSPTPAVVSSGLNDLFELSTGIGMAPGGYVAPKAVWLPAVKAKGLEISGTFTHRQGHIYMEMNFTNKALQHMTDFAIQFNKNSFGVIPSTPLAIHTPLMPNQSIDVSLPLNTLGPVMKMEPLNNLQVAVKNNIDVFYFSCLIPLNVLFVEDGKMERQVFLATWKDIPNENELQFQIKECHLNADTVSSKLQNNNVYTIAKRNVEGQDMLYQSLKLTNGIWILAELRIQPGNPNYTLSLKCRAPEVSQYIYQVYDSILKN
Chain of Beta-adrenergic receptor kinase 1 (Homo sapiens) (P25098 whole entry, looked up): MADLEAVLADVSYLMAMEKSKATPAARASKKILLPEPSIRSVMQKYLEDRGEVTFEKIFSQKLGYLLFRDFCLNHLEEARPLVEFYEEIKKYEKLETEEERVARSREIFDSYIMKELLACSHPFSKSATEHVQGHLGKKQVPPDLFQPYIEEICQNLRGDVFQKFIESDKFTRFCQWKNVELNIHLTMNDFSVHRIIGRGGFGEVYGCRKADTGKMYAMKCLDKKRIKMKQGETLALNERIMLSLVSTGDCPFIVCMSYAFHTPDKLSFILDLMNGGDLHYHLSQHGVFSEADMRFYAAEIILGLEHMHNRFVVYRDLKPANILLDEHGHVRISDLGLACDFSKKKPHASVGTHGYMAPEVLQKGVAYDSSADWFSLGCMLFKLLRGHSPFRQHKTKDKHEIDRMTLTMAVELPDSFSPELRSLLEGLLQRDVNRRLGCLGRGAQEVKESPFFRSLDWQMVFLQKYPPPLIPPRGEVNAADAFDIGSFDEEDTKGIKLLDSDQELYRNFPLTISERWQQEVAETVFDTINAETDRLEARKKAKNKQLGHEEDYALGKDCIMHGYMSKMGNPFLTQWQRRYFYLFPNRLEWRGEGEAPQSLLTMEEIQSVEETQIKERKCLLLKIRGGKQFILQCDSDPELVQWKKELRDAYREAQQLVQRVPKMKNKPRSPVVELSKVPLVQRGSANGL
Chain of Integrin beta-1 (Homo sapiens) + Integrin alpha-4 (Homo sapiens) (P05556 whole entry, looked up): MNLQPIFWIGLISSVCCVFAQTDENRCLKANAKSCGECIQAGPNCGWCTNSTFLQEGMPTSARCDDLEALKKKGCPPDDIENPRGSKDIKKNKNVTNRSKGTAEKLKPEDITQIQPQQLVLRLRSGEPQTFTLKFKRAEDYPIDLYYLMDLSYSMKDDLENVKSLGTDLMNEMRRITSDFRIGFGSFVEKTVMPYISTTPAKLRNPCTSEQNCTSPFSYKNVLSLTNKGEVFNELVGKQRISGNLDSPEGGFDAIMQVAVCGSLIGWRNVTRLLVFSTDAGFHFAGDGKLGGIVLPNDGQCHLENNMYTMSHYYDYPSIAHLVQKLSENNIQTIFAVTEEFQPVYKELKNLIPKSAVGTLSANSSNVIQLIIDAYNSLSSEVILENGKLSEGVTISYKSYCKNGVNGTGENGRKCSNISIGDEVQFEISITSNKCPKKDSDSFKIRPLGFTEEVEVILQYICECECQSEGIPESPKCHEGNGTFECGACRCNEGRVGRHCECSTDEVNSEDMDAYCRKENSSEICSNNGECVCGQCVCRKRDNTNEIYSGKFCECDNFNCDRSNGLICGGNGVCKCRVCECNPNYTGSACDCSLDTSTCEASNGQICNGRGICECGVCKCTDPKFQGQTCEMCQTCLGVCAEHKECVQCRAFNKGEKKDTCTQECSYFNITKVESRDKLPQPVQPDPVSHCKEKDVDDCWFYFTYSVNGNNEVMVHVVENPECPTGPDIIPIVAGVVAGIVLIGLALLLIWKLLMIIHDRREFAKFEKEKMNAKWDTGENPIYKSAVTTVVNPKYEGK
Chain of Integrin beta-1 (Homo sapiens) + Integrin alpha-4 (Homo sapiens) (P13612 whole entry, looked up): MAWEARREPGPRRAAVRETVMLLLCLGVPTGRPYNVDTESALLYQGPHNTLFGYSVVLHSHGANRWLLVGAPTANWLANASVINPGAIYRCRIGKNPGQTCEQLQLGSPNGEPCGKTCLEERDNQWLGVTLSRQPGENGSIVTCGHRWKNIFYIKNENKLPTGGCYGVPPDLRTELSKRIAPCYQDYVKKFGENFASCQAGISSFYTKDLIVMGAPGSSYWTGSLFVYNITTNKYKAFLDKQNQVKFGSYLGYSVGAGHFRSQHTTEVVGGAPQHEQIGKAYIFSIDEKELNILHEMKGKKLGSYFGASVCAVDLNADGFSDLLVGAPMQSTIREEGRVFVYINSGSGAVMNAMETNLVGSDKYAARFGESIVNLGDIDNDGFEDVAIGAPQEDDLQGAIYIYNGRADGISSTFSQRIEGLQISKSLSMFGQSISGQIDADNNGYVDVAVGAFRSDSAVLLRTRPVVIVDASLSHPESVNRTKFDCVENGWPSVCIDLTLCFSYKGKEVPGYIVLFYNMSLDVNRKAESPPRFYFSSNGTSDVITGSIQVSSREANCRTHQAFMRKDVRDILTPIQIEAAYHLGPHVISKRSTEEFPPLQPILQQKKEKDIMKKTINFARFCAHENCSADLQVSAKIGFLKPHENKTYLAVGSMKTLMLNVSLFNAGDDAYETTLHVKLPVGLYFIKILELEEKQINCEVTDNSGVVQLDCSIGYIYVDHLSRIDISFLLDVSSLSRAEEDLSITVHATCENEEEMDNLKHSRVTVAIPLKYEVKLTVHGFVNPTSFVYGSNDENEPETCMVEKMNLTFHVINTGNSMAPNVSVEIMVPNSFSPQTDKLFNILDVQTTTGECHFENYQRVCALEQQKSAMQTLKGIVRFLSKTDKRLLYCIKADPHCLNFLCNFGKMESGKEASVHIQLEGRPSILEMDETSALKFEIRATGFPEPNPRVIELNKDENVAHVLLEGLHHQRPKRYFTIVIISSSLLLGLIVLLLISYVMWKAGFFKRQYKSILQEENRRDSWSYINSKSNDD

For the compound `CC(CCc1ccccc1)NCC(O)c1ccc(O)c(C(N)=O)c1` (stereo not given), in experiment [1], the percent of DMSO control GFP was 99.5% (inactive). The GFP response vs DMSO was 98.9% (inactive) in experiment [2] and 109% (inactive) in [4]. Besides, the percent response of DMSO control in [3] was 107% (inactive). In experiment [5], the GFP response, % of DMSO is 105% (inactive). This compound also displayed a double positive events in experiment [6] of 52.5%. Moreover, the vesicle binding response in [6] was 175% (inactive). The inhibition in experiment [7] is -2.11% (inactive); in experiment [10] it was -4.92% (inactive); in experiment [14] it was 9% (inactive). In experiment [8], the superoxide response (% of plate) was 97.6% (inactive). For the same compound, in experiment [9], the aptamer binding inhibition was 0% (inactive). The response in [11] was -3.48% (inactive). The binding (% of control) in experiment [12] was 101% (inactive). The efflux inhibition (fraction of control) in [13] was -0.2 (inactive). Also, the differentiation response in [15] was -6.66% (inactive).
Take `OC(CCN1CCCCC1)(c1ccccc1)C1CCCCC1` (stereo not given): the percent of DMSO control GFP in experiment [1] is 107% (inactive). The GFP response vs DMSO was 102% (inactive) in experiment [2] and 106% (inactive) in experiment [4]. Further, in [3], the percent response of DMSO control is 108% (inactive). The GFP response, % of DMSO in [5] is 105% (inactive). Also, the double positive events in [6] amounted to 40.6%. Also, the vesicle binding response in experiment [6] is 185% (inactive). The results for the inhibition in [7], in [10] and in experiment [14] were 0% (inactive), -9.7% (inactive) and 5% (inactive), respectively. Besides, the superoxide response (% of plate) in experiment [8] is 97.3% (inactive). The aptamer binding inhibition in [9] is -3% (inactive). Besides, the response in experiment [11] was -2.57% (inactive). In addition, in [12], the binding (% of control) is 108% (inactive). Besides, the efflux inhibition (fraction of control) in [13] is -0.05 (inactive). In addition, the differentiation response in experiment [15] was -8.27% (inactive).
With `COc1cc2nc(N3CCN(C(=O)C4COc5ccccc5O4)CC3)nc(N)c2cc1OC` (stereo not given), the percent of DMSO control GFP in experiment [1] is 101% (inactive). Also, the GFP response vs DMSO is 108% (inactive) in experiment [2] and 110% (inactive) in experiment [4]. The percent response of DMSO control in [3] was 104% (inactive). For the same compound, the GFP response, % of DMSO in [5] was 116% (inactive). In addition, the double positive events in [6] worked out at 61.4%. The vesicle binding response in experiment [6] is 203% (inactive). Also, the figures for the inhibition in experiment [7], in experiment [10] and in experiment [14] were -8.78% (inactive), 26.5% (inactive) and -6% (inactive), respectively. In addition, the superoxide response (% of plate) in experiment [8] is 57.2% (active). The aptamer binding inhibition in experiment [9] was 1% (inactive). Further, the response in experiment [11] was -4.66% (inactive). For the same compound, the binding (% of control) in experiment [12] is 108% (inactive). The efflux inhibition (fraction of control) in experiment [13] is 0 (inactive). For the same compound, the differentiation response in experiment [15] was 3.88% (inactive).
`COc1cccc(OCc2cc(C3Nc4ccccc4C(=O)N3Cc3ccco3)ccc2OC)c1` (stereo not given): the percent of DMSO control GFP in [1] is 106% (inactive). Moreover, the figures for the GFP response vs DMSO in experiment [2] and in experiment [4] were 99.9% (inactive) and 92.3% (inactive), respectively. Moreover, the percent response of DMSO control in [3] was 104% (inactive). For the same compound, the GFP response, % of DMSO in experiment [5] is 88.9% (inactive). The double positive events in [6] is 53.2%. Further, the vesicle binding response in experiment [6] was 127% (inactive). Moreover, the inhibition in experiment [7] is 3.49% (inactive); in [10], -4.8% (inactive); in [14], 3% (inactive). In addition, the superoxide response (% of plate) in experiment [8] is 99.1% (inactive). The aptamer binding inhibition in experiment [9] is 4% (inactive). The response in experiment [11] was 0% (inactive). Besides, the binding (% of control) in experiment [12] is 96.5% (inactive). For the same compound, the efflux inhibition (fraction of control) in experiment [13] was 0.03 (inactive). Also, the differentiation response in experiment [15] is -9.89% (inactive).
`C[C@@H]1C[C@H]2[C@@H]3CCC4=CC(=O)C=C[C@]4(C)[C@@]3(F)[C@@H](O)C[C@]2(C)[C@@]1(O)C(=O)COP(=O)(O)O`: the percent of DMSO control GFP in experiment [1] was 104% (inactive). Besides, the GFP response vs DMSO in experiment [2] was 98.9% (inactive); in experiment [4], 83.3% (inactive). Also, the percent response of DMSO control in experiment [3] is 101% (inactive). Also, in experiment [5], the GFP response, % of DMSO was 93% (inactive). The compound also had a double positive events in experiment [6] of 53.3%. Further, the vesicle binding response in [6] was 126% (inactive). Moreover, the inhibition was 20.3% (inactive) in experiment [7], -3.37% (inactive) in experiment [10] and 10% (inactive) in [14]. Moreover, in experiment [8], the superoxide response (% of plate) was 106% (inactive). Besides, the aptamer binding inhibition in experiment [9] is 2% (inactive). In addition, the response in [11] was 4.69% (inactive). In experiment [12], the binding (% of control) was 96.9% (inactive). For the same compound, the efflux inhibition (fraction of control) in experiment [13] is -0.09 (inactive). Moreover, in experiment [15], the differentiation response was -13.1% (inactive).

In general, inhibition refers to the drop in the measured response relative to a control, in per cent.

The record behind these values is PubChem BioAssay.
